The text below walks through data of PubChem BioAssay AID624115 (Johns Hopkins Ion Channel Center, 2012).

Among all 4,000 compounds or so, about 350 (8.8%) were called active.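 Rule for the calls: active = calcium fluorescence ratio at least three times the spread of buffer wells, meaning a non-specific response in parental cells; inactive = the rest.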 These entries were drawn from the full list.

The assay is described as follows: calcium response in parental HEK293 cells, primary screen, counter-screen for MrgX1 agonist project, cell-based, Fluo-4 calcium flux, duplicate, agonist mode (AID 624115). The conditions noted are these: parental HEK293, Fluo-4 calcium fluorescence (FDSS), at 10 µM; stronger effect = higher value.
As to `Cc1ccc(OC(=O)c2cc3ccccc3o2)cc1`, the fluorescence ratio F(max-min)/F0 entry was “inactive”.

For `CC(C)CNc1ncnc2c1cnn2Cc1ccc(Cl)cc1`, the fluorescence ratio F(max-min)/F0 entry was “inactive”.

Turning to `Cc1ccc(N/C(N)=N/c2nc(C(F)(F)F)cc(C(F)(F)F)n2)cc1`, the fluorescence ratio F(max-min)/F0 entry is “inactive”.

In the case of `CCC(C)Sc1nc(C)nc2c1c(=O)n(C)c(=O)n2C` (configuration not stated), the fluorescence ratio F(max-min)/F0 entry was “inactive”.

With `O=C(Cc1ccccn1)c1ccc(O)cc1O`, the fluorescence ratio F(max-min)/F0 entry is “inactive”.

For `CCOCc1nnc(NC(=O)CCC2CCCCC2)s1`, the fluorescence ratio F(max-min)/F0 result was “inactive”.

`CN1C(CC(=O)Nc2ccc(Br)cc2)c2ccccc2CC1(C)C` (configuration not stated): the fluorescence ratio F(max-min)/F0 result was “inactive”.

For `O=C1CCCc2c1nc(-c1cccc(Cl)c1)n2O`, the fluorescence ratio F(max-min)/F0 result is “inactive”.

As for `CN1/C(=C\C=C2\N=C(c3ccc(F)cc3)OC2=O)C(C)(C)c2ccccc21`, the fluorescence ratio F(max-min)/F0 result was “inactive”.

For the molecule `COCCNC(=O)Nc1ccc2nc(-c3ccco3)c(-c3ccco3)nc2c1`, the fluorescence ratio F(max-min)/F0 is 49.8 (active).

Regarding `CCOC1CCCCC1NS(=O)(=O)c1ccc(Cl)cc1` (configuration not stated), the fluorescence ratio F(max-min)/F0 result is “inactive”.

Turning to `COc1ccc(-n2c(SCC(=O)NCc3ccco3)nnc2-c2c[nH]c3ccccc23)cc1`, the fluorescence ratio F(max-min)/F0 result is “inactive”.

`CCN(CC)c1ccc2oc(=O)c(C)nc2c1`: the fluorescence ratio F(max-min)/F0 entry was “inactive”.

In the case of `CCOc1cc(-c2conc2N)cc(OCC)c1OCC`, the fluorescence ratio F(max-min)/F0 entry is “inactive”.

For the molecule `CC(C)CC(=O)N/C(N)=N/c1nc2ccccc2s1`, the fluorescence ratio F(max-min)/F0 entry was “inactive”.

As to `Cc1nc(C)c(-c2csc(NCCc3ccccc3)n2)s1`, the fluorescence ratio F(max-min)/F0 was 51.5 (active).

As for `O=C(NC1CCCCC1)C1c2ccccc2C(=O)N1Cc1ccco1` (configuration not stated), the fluorescence ratio F(max-min)/F0 result was “inactive”.

Consider `O=C(Nc1cccc(Cl)c1)c1cncn1-c1ccc(F)cc1`, for which the fluorescence ratio F(max-min)/F0 result was “inactive”.

In the case of `CCCc1cc(=S)n2c([nH]c3ccccc32)c1C#N`, the fluorescence ratio F(max-min)/F0 is 71.7 (active).

For `COCc1nnc(NC(=O)c2ccc3c(c2)OCO3)s1`, the fluorescence ratio F(max-min)/F0 result was “inactive”.

For the molecule `CCOc1ccc(C(=O)NC2CCN(S(=O)(=O)CC)CC2)cc1`, the fluorescence ratio F(max-min)/F0 entry is “inactive”.

In the case of `O=C(Nc1ccccc1N1CCCCC1)c1ccc2nccnc2c1`, the fluorescence ratio F(max-min)/F0 result is “inactive”.

On to `Cc1nn(-c2ccccc2)c(C)c1NC(=O)COc1ccc(Cl)cc1Cl`, for which the fluorescence ratio F(max-min)/F0 entry was “inactive”.

`Cc1ccc2nc(-c3ccc(NC(=O)CN(C)S(=O)(=O)c4ccccc4)cc3)sc2c1`: the fluorescence ratio F(max-min)/F0 entry was “inactive”.

In the case of `O=C(Cn1c(-c2cncs2)nc2ccccc21)NC1CCCC1`, the fluorescence ratio F(max-min)/F0 result is “inactive”.

Regarding `CCOC(=O)c1c(C)[nH]c(=S)c(C#N)c1-c1ccccc1`, the fluorescence ratio F(max-min)/F0 result is “inactive”.

With `Cc1ccc(CS(=O)(=O)c2ncc(Cl)c(C(=O)Nc3nnc(C)s3)n2)cc1`, the fluorescence ratio F(max-min)/F0 entry was “inactive”.

As to `O=C(CSc1ncccn1)NC(=O)NCc1ccccc1`, the fluorescence ratio F(max-min)/F0 result is “inactive”.

As for `Cc1ccc(NC2(C#N)C(=O)Nc3ccccc32)cc1` (configuration not stated), the fluorescence ratio F(max-min)/F0 entry is “inactive”.

Regarding `Cc1cc2ncn(CCCCOc3ccccc3)c2cc1C`, the fluorescence ratio F(max-min)/F0 entry was “inactive”.

As to `COc1ccc(C(=O)NC(=S)NNC(=O)CCc2ccccc2)cc1`, the fluorescence ratio F(max-min)/F0 was 101 (active).

In the case of `CCNC(=O)c1c(O)c2cccc3c2n(c1=O)CC3`, the fluorescence ratio F(max-min)/F0 result was “inactive”.

For `Cc1occc1C(=O)Nc1nnc(-c2ccncc2)s1`, the fluorescence ratio F(max-min)/F0 result was “inactive”.

For the molecule `Cc1ccc(S(=O)(=O)N(C)c2nc3ccccc3n3c(C(C)C)nnc23)cc1`, the fluorescence ratio F(max-min)/F0 result was “inactive”.

In the case of `CN(C)CCn1c(=S)[nH]c2ccc(Cl)cc2c1=O`, the fluorescence ratio F(max-min)/F0 entry was “inactive”.

Consider `Cc1nn(C(=O)c2ccoc2C)c(N)c1-c1ccccc1`, for which the fluorescence ratio F(max-min)/F0 entry was “inactive”.

As for `N=C(N)SCc1cccc2ccccc12`, the fluorescence ratio F(max-min)/F0 entry was “inactive”.

Take `C(=N\n1cnnc1)/c1cccnc1`: the fluorescence ratio F(max-min)/F0 entry is “inactive”.

`COc1cc(CCC(=O)Nc2ccncc2Cl)cc(OC)c1OC`: the fluorescence ratio F(max-min)/F0 entry is “inactive”.

In the case of `COc1ccc(OC)c(Nc2nc3ccccc3n3cnnc23)c1`, the fluorescence ratio F(max-min)/F0 result was “inactive”.

With `CC(C)OCCCNc1ncnc2c1[nH]c1ccc(F)cc12`, the fluorescence ratio F(max-min)/F0 result was “inactive”.

With `CCCCC(=O)Nc1ccc2c(c1)C(=O)NC2=O`, the fluorescence ratio F(max-min)/F0 result was “inactive”.

`CCOc1ccccc1C1CC(c2ccc(Cl)cc2)Nc2nc(N)nn21` (configuration not stated): the fluorescence ratio F(max-min)/F0 result was “inactive”.

Regarding `Cc1cc2oc3ccc(NCCC4CCCN4C)cc3c(=O)c2cc1C` (configuration not stated), the fluorescence ratio F(max-min)/F0 is 95.1 (active).

`CCOC(=O)Nc1ccc2c(c1)N(C(=O)CCN1CCN(CCO)CC1)c1ccccc1CC2`: the fluorescence ratio F(max-min)/F0 entry is “inactive”.

Regarding `Cc1ccc(C(=O)COC(=O)CCN2C(=O)C3C4CC(C(Br)C4Br)C3C2=O)cc1` (configuration not stated), the fluorescence ratio F(max-min)/F0 entry was “inactive”.

As for `COCCNC(=O)C1CCN(S(=O)(=O)c2ccc3c(c2)OCCO3)CC1`, the fluorescence ratio F(max-min)/F0 result is “inactive”.

Turning to `Cc1cc(C)cc(NC(=S)NCCc2c[nH]c3ccccc23)c1`, the fluorescence ratio F(max-min)/F0 entry is “inactive”.

As for `CCN(CC)c1ccc(C2C3CCCCC3(O)CCN2CC(=O)Nc2ccccc2)cc1` (configuration not stated), the fluorescence ratio F(max-min)/F0 entry is “inactive”.

Consider `Cc1cccc(-n2c(Cc3cc(=O)[nH]c(=O)[nH]3)nnc2SC(C)C)c1`, for which the fluorescence ratio F(max-min)/F0 result is “inactive”.

Regarding `O=C(Cc1nc2ccccc2[nH]c1=O)c1ccc(Cl)cc1`, the fluorescence ratio F(max-min)/F0 result is “inactive”.

In the case of `Nc1cc(OC(=O)c2ccccc2Br)nn1S(=O)(=O)c1ccccc1`, the fluorescence ratio F(max-min)/F0 entry is “inactive”.

For the molecule `CCOC(=O)c1c(NC(=O)CNC2CCCc3ccccc32)sc(C(N)=O)c1C` (configuration not stated), the fluorescence ratio F(max-min)/F0 result is “inactive”.

Turning to `CCOC(=O)Cc1csc(SCc2cc(=O)oc3cc(O)ccc23)n1`, the fluorescence ratio F(max-min)/F0 result was “inactive”.

Consider `COc1cccc(CCNC(=O)COc2cccc3c2OC(C)(C)C3)c1`, for which the fluorescence ratio F(max-min)/F0 entry was “inactive”.

Regarding `COc1ccc(Nc2nc(-c3cccnc3)nc3ccccc23)cn1`, the fluorescence ratio F(max-min)/F0 entry was “inactive”.

`O=C(Nc1ccccc1N1CCOCC1)c1csc2c1CCCC2`: the fluorescence ratio F(max-min)/F0 entry was “inactive”.

Turning to `O=C(Nc1ccccc1)c1nnsc1S(=O)(=O)c1ccc(Cl)cc1`, the fluorescence ratio F(max-min)/F0 entry is “inactive”.

Take `CCOC(=O)C1=C(O)CSC1=Nc1cccc(Cl)c1`: the fluorescence ratio F(max-min)/F0 entry is “inactive”.

`CCCc1[nH]nc2c1C(c1ccc(Br)s1)C(C#N)=C(N)O2` (configuration not stated): the fluorescence ratio F(max-min)/F0 result is “inactive”.

In the case of `Cc1nonc1C1CCCN1Cc1nc(-c2ccc(F)cc2F)oc1C` (configuration not stated), the fluorescence ratio F(max-min)/F0 result is “inactive”.

As to `CCOc1ccc(NC(=O)N2CC=C(n3c(=O)[nH]c4ccccc43)CC2)cc1`, the fluorescence ratio F(max-min)/F0 result was “inactive”.

In the case of `O=C(Nc1nnc(-c2ccccc2)o1)c1cc(-c2cccs2)nc2ccccc12`, the fluorescence ratio F(max-min)/F0 result was “inactive”.

With `CN(c1cccc(NC(=O)Nc2ccc(Cl)cc2)c1)S(C)(=O)=O`, the fluorescence ratio F(max-min)/F0 result is “inactive”.

As to `CCOC(=O)c1cn(Cc2cccc(C)c2)nn1`, the fluorescence ratio F(max-min)/F0 result was “inactive”.

With `Cc1cc(C)n(CCNC(=O)CC2C(=O)NCCN2Cc2ccc(C)o2)n1` (configuration not stated), the fluorescence ratio F(max-min)/F0 result is “inactive”.

As for `CC(C)NC(=S)Nc1cccc2cnccc12`, the fluorescence ratio F(max-min)/F0 entry was “inactive”.

Consider `O=C(Oc1ccc(C(=S)N2CCOCC2)cc1)c1ccc(F)cc1`, for which the fluorescence ratio F(max-min)/F0 result is “inactive”.

Take `COc1cccc(-c2cnc(OC(C)(C)C)nc2OC(C)(C)C)c1`: the fluorescence ratio F(max-min)/F0 entry is “inactive”.

For the molecule `O=C(CN1CCN(c2ccccn2)CC1)NC1CCCCC1`, the fluorescence ratio F(max-min)/F0 result is “inactive”.

Regarding `O=C(Nc1nc2c(F)cc(F)cc2s1)C1COc2ccccc2O1` (configuration not stated), the fluorescence ratio F(max-min)/F0 entry is “inactive”.

For the molecule `O=C(O)CSC(NC(=O)c1cccnc1)(C(F)(F)F)C(F)(F)F`, the fluorescence ratio F(max-min)/F0 entry was “inactive”.
